# Source: PubChem (National Center for Advancing Translational Sciences (NCATS))
# ALDH1A1 inh = blocks purified human ALDH1A1 activity. P00352. Potency, µM (doses to about 75.3 µM), inactives show at the top dose activity, negative = inhibition, usual class: inhibitors. actives 7.3% (n = 220,000). Purified ALDH1A1, NADH fluorescence, propionaldehyde substrate; active means well fitted inhibition curve with a large enough effect, not every such curve was filed as active; inconclusive means small, poorly fitted or top-dose-only effect, or another doubt; inactive means no such curve, though single readings can be large or run the other way;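 further: plate controls were no enzyme wells and a reference inhibitor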
# RORgamma inh = ROR gamma (mouse) transcription inhibition; Drosophila S2 Gal4-RORgamma UAS-luciferase reporter, 20 h; actives 5.4% (n = 310,000); P51450; Potency, µM (top dose mostly 53.6 µM), inactives show at the highest dose activity change, negative = inhibition, actives largely listed as inhibitors; further: nearly all actives have a fitted effect of over 60% in size
#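 Drosophila S2 cells stably expressing Gal4-DBD/mouse RORγ fusion under metallothionein promoter plus UAS-luciferase; compound 1 h, then 700 uM CuSO4 induction for 20 h at ambient temperature; inhibition read as reduced luminescence.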
# PLK1 PBD inh = blocks phosphopeptide binding to human PLK1 polo-box domain. Plk1 PBD binding of FITC phosphopeptide, fluorescence polarization. actives 2.8% (n = 360,000). P53350. AID 720504. Potency, µM, for inactives: max response, negative = inhibition, usual class: inhibitors; further: series mostly up to about 57 µM; nearly all actives have a fitted effect of over 65% in size
# Target sequence (P53350 whole entry, looked up, the tested form may be a part): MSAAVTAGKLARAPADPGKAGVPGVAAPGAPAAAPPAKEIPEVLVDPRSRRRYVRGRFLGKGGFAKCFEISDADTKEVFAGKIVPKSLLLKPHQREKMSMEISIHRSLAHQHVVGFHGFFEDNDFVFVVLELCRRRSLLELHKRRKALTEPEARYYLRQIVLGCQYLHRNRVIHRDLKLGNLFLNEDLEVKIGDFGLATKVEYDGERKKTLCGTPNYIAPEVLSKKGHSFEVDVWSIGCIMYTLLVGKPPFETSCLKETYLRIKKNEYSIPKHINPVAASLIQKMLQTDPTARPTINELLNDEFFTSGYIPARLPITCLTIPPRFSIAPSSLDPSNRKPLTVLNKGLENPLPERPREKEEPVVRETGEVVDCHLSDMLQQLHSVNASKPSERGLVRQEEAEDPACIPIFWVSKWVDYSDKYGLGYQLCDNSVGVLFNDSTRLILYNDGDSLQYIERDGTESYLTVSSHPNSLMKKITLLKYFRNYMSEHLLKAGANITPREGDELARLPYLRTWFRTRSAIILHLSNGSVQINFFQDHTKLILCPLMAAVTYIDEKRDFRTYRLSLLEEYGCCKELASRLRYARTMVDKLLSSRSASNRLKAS
# VP16 counter = Gal4-VP16 reporter inhibition counter-screen; Potency, µM (top dose mostly 53.6 µM), inactives show top-dose activity, negative = inhibition, usual class: inhibitors; actives 3.5% (n = 310,000); Drosophila S2 Gal4-VP16 UAS-luciferase, luminescence, 20 h; AID 2546;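 further: Gal4-VP16 expression switched on by copper sulfate through the metallothionein promoter; nearly all actives have a fitted effect of over 50% in size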
# Sfp inh = inhibitors of Bacillus subtilis Sfp phosphopantetheinyl transferase; Biochemical Sfp PPTase activity, qHTS; actives 3.5% (n = 310,000); AID 1490; Potency, µM, without a hit: largest response in the series, negative = inhibition, most hits filed as inhibitors;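 further: the enzyme is Sfp with the accession as filed and its product quenches rhodamine fluorescence; 0% = enzyme reaction without inhibitor and -100% = no enzyme wells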
#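 After 15 min at room temperature with compound, 15 nM Sfp received 5 uM rhodamine-CoA plus 12.5 uM BHQ-2-ybbR (50 mM Hepes pH 7.6, 10 mM MgCl2). Rate came from the fluorescence difference over 30 min, ex 525/em 598 nm.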
# * = called active by the depositor; ? = inconclusive; nt = no result shown; [ ] = another dose, or the depositor's remark. Only some compounds are listed: those with a hit (about 12% of all), similar ones and a draw of the others. Unless noted, the call rests on the fitted dose curve; in most records, active means well fitted curve in the direction sought with a large enough effect; inconclusive means small, poorly fitted or top-dose-only effect, or another doubt; inactive means no such curve, though single readings can be large; an effect the other way counts as inactive or inconclusive. Unless noted, on the % scale 0 is the no-effect control and ±100 the full control effect; potency means the concentration at half of the fitted maximal effect.
SMILES,ALDH1A1 inh,RORgamma inh,PLK1 PBD inh,VP16 counter,Sfp inh
CCCn1c(-c2ccc(F)cc2)nc2c(NCCN3CCOCC3)nc(C)nc21,-6%,-4%,nt,-11%,4%
COc1ccc(NC(=O)C(NS(=O)(=O)c2ccc3c(c2)CCCN3C(C)=O)C(C)C)c(OC)c1 (stereo not drawn),?,10%,-9%,2%,8%
COc1ccccc1/C=N/NC(=O)c1csc(C)c1C,1%,-31%,4%,20%,9%
Cc1nn(C)cc1C1C2=C(CC(C)(C)CC2=O)N(c2ccccc2)C2=C1C(=O)CC(C)(C)C2,?,-1%,-14%,2%,3%
CCCN1C[C@@H](C)[C@@H](OC)CN(C)C(=O)c2ccc(NC(=O)c3cccc(F)c3)cc2OC[C@H]1C,nt,nt,-1%,nt,nt
COc1ccccc1C=NN1C(=O)CSC1=S,nt,nt,-18%,nt,nt
Cc1ccc(NC(=S)Nn2cnnc2)c(C)c1,nt,-14%,nt,1%,40µM*
O=C(NCc1ccccc1)c1cc(C2CCCCN2C(=O)c2ccc3c(c2)CCO3)on1 (stereo not drawn),nt,nt,-2%,nt,nt
COC(=O)c1sccc1N/N=C/c1cccc(OC)c1O,3%,?,-2%,16µM*,20%
COc1ccc(Oc2ncc3nc(-c4cccc(C#N)c4)c(=O)n(CCC#N)c3n2)cc1,?,?,nt,?,7%
Cc1cccc(NC(=O)c2nc[nH]c2C(=O)Nc2ccccc2[N+](=O)[O-])c1,13%,4.5µM*,-6%,5.6µM*,2%
Cc1sc(NC(=O)CCCC(=O)O)c(C(N)=O)c1-c1ccccc1,?,?,30µM*,-15%,2%
COc1ccc2c(c1)O[C@@H](c1ccc3c(c1)OCO3)[C@H](OC(=O)Nc1ccc(OC(F)F)cc1)C2=O,-2%,19%,nt,0%,27%
O=[N+]([O-])c1cccc(N/N=C/c2cc([N+](=O)[O-])ccc2O)c1,3%,-35%,-9%,-10%,-1%
CN1CCN(S(=O)(=O)c2ccc(NC(=O)COc3ccccc3Cl)cc2)CC1,3.2µM*,-7%,0%,-4%,12%
COc1ccc(NC(=O)c2cccs2)c([N+](=O)[O-])c1,14%,11%,3%,-4%,11%
CCN(CC)c1ccc(/C=C2\C(=O)c3ccc(C(=O)O)cc3C2=O)cc1,3.2µM*,11µM*,6%,10µM*,-20%
O=c1c(N2CCOCC2)nsnc1N1CCOCC1,25µM*,0%,?,-2%,-4%
CCCn1c(N2CCN(CC(=O)c3c[nH]c4ccccc34)CC2)nc2c1c(=O)[nH]c(=O)n2C,13µM*,?,2%,-5%,-27%
O=[N+]([O-])c1ccc(NC(=S)N2CCN(c3ccccc3)CC2)cc1,?,-20%,-16%,?,-25%
CCn1c(SCC(=O)Nc2ccc(N3CCOCC3)cc2)nnc1-c1ccco1,nt,nt,-11%,nt,nt
N#CCCN(C(=O)COC(=O)c1ccc(Cl)nc1)c1ccc2c(c1)OCCO2,nt,nt,-5%,nt,nt
CC1CCN(C(=O)N2c3ccccc3Sc3ccccc32)CC1,6%,6%,-1%,-3%,-15%
CCN(C(=O)CCN1C(=O)S/C(=C\c2ccccc2)C1=O)C1CCS(=O)(=O)C1 (stereo not drawn),nt,?,-9%,?,12%
CCOc1ccc(NC(=S)NC(=O)c2ccco2)cc1,nt,6.3µM*,-8%,?,56µM*
SMILES,ALDH1A1 inh,RORgamma inh,PLK1 PBD inh,VP16 counter,Sfp inh
O=C(/C=C/c1cccnc1)c1ccccc1O,nt,18µM*,-21%,?,45µM*
O=c1c2c(-c3cccs3)csc2ncn1/N=C/c1ccc(OC(F)F)cc1,-10%,26%,-6%,0%,13%
Cc1ccc(NC(=O)c2ccc3c(c2)C(=O)N(CC2CCCO2)C3=O)cc1C (stereo not drawn),3.2µM*,44%,-5%,-8%,5%
CC1(NC(=O)CCc2nc3ccccc3c(=O)[nH]2)CCS(=O)(=O)C1 (stereo not drawn),nt,4%,-11%,-2%,12%
CCc1nc2ccc(C(=O)NCCc3c[nH]c4ccccc34)cn2c1N(C)Cc1ccc(N(C)C)cc1,nt,nt,6%,nt,nt
CCCCCOCC1CC(C/C(C)=N/Nc2nc(-c3ccccc3)cs2)C(=O)O1 (stereo not drawn),25µM*,?,21µM*,3%,71µM*
CCc1ccc(CN/C=C/C(=O)c2ccc(Br)cc2)cc1,?,-8%,24µM*,2%,5%
O=C(NCCSc1ccccc1)c1ccc(Br)cc1,-4%,?,3%,?,2%
FC(F)(F)c1ccccc1NC(=S)Nc1cccc2cnccc12,25µM*,6%,30µM*,-1%,20µM*
CCN(CC)CCOC(=O)c1ccc(NC(=O)CCCN2C(=O)S/C(=C/c3ccc(OC)cc3)C2=S)cc1,nt,1µM*,3%,1.6µM*,-21%
OC[C@@H]1O[C@@H](n2cnc3c(SCc4ccccc4)ncnc32)[C@@H](O)[C@H]1O,-1%[13.5 µM],nt,nt,nt,nt
CC(C)c1cc(Cn2c3ccccc3c(=O)n2C(C)Cn2cc(-c3ccccc3)nn2)on1 (stereo not drawn),nt,nt,-7%,nt,nt
CN1c2ccccc2-c2nc3ccccc3n2C1c1ccccn1 (stereo not drawn),11%,4µM*,-3%,?,?
Cc1ccc2c(c1)/C(=N/OC(=O)c1ccc(F)cc1)CCS2,3%,-1%,-1%,-7%,-27%
NC(=S)Cc1nc(-c2ccc(Cl)cc2)cs1,2µM*,5µM*,?,?,?
O=C(O)c1cccc(-c2csc(C(O)c3cccc(Cl)c3)n2)c1 (stereo not drawn),nt,nt,-8%,nt,nt
CN(C)/C=C/C(=O)c1nnn(C2CCCCC2)c1NC1CCCCC1,14µM*,-16%,-11%,?,-4%
COc1ccc2c(c1)CC/C(=C/c1ccccn1)C2=O,nt,-42%,-6%,-7%,-1%
CCCCn1c(O)c(N=NC(=O)c2ccncc2)c2cc(Br)ccc21,7.9µM*,?,-3%,-1%,10%
CC(C)CN1C(=O)c2ccc(C(=O)Nc3c[nH]c(=O)[nH]c3=O)cc2C1=O,?,6%,-3%,-9%[10 µM],26%
Brc1ccc(Oc2nsnc2N2CCOCC2)cc1,4%,16%,-7%,1%,?
Cn1cccc1C(=O)N1CCC2(CC1)CN(C(=O)Nc1cccc(C#N)c1)C2,28µM*,-3%,nt,4%,15%
Cc1cccc(NC(=O)CSc2ccc(-c3ccco3)nn2)c1C,24µM*,3%,-14%,-8%,22µM*
CCOc1ccc(-n2c(=S)sc3c(=O)[nH]c(SCC(=O)NC4CCCCC4)nc32)cc1,nt,nt,-13%,nt,nt
COC(=O)c1cccc(CC2(C)C(=O)Nc3cc(-c4ccccc4Cl)ccc32)c1 (stereo not drawn),nt,nt,-12%,nt,nt
